Laboratory results: PubChem BioAssay (NCI)
The panel holds about 83,000 compounds, 20% with a hit somewhere; the sample as a whole holds those more often.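 Treatment: one concentration, 48 hours, 96-well format. Scoring: percent growth, with anything below 10 considered active.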 A number with no mark means an inactive call. The source made the active and inactive calls.

system: A549/ATCC NSCLC; test: NCI-60 one-dose screen, 48 h (100 = growth as untreated, 0 = no growth, -100 = all killed); conditions: 10 µM unless noted

| Compound | growth |
| --- | --- |
| CC(C)C1=NOC(=O)C1=Cc1cn(-c2ccccc2)nc1-c1ccccc1 | 88.8% |
| CCN(CC)CCCNCc1cc(-c2ccccc2)nc2ccccc12 | 87.9% |
| CCOC(=O)CCC[P+](c1ccccc1)(c1ccccc1)c1ccccc1 | 90.7% |
| Cc1cccc(C[C@H](NC(=O)Nc2ccc(Cl)cc2F)C(=O)N[C@@H]2C(=O)N3C[C@H](O)C[C@H]3C(=O)N3CCN(C)C[C@H]3C(=O)N[C@@H](C)C(=O)N3C[C@H](C)C[C@H]3C(=O)O[C@H]2C)c1 | 35.6% |
| COc1cc(C)cc2oc3oc(=O)c(C(=O)c4cc5cc(Br)ccc5o4)cc3c(=O)c12 | 102% |
| COc1ccc(CC(C#N)c2ccc(Cl)cc2)cc1 (stereo not drawn) | 79.1% |
| Clc1ccc(/C=N/Nc2nc3ccccc3s2)c(Cl)c1 | 73.7% |
| Nc1nc(SCc2cccc([N+](=O)[O-])c2)c2[nH]cnc2n1 | 97.2% |
| COC(=O)[C@]12CCC(C)(C)C[C@H]1C1=CC[C@@H]3[C@@]4(C)C/C(=C/c5cccnc5)C(=O)C(C)(C)[C@@H]4CC[C@@]3(C)[C@]1(C)CC2 | 0.0781% [100 µM] (active) |
| Cn1cc(-c2nnc(-c3cn(C)c4ncccc34)o2)c2ccccc21 | 36% |
| Cc1ccc(C2=C/C(=C/c3ccc(Br)cc3)C(=O)N2CCc2ccc(S(N)(=O)=O)cc2)cc1 | 96% |
| COc1ccc2nc3cc(Cl)ccc3c(Nc3ccc(O)cc3)c2c1 | 46.6% |
| CCCCN(CC)CC(CC)Nc1cc(OC)cc2cccnc12 (stereo not drawn) | 96.3% |
| O=C(Nc1cccc2ccccc12)c1cc2ccccc2cc1O | 11.3% |
| C=C(C)[C@@H]1CC[C@]2(COCCC#N)CC[C@]3(C)[C@H](CC[C@@H]4[C@@](C)(CCCNCCC#N)[C@H](C(=C)C)CC[C@]43C)[C@@H]12 | 50.4% [100 µM] |
| Cc1ccc(-c2cn(C/C=C3\C=CN(S(=O)(=O)c4ccccc4)CC3)nn2)cc1 | 104% |
| CN(C)c1ccc(-c2ccc(-c3ccc(C(=N)N)cc3)s2)cc1 | -72.7% (active) |

| Compound | growth |
| --- | --- |
| CCOC(=O)c1nn(C2CCCCO2)c2ccc(NC(=O)CN3CCOCC3)cc12 (stereo not drawn) | 106% |
| Cn1cc(-c2noc(-c3cn(C)c4ncc(Br)cc34)n2)c2cc(Cl)ccc21 | 96.6% |
| Cc1cc2c(C(C)C)c(O)c(O)c(C=NCc3ccoc3)c2c(O)c1-c1c(C)cc2c(C(C)C)c(O)c(O)c(C=NCc3ccco3)c2c1O | 26.3% |
| Cc1cccc(C[C@H](NC(=O)Nc2ccc(C)cc2F)C(=O)N[C@@H]2C(=O)N3C[C@H](O)C[C@H]3C(=O)N3CCN(C)C[C@H]3C(=O)N[C@@H](C)C(=O)N3C[C@H](C)C[C@H]3C(=O)O[C@H]2C)c1 | 43.5% |
| COc1cc2c(c(Br)c1N)-c1cc(Br)c(N)cc1C2=O | 83.5% |
| CCN(CC)CCSC(=O)C(O)(c1ccccc1)C1CCCC1 (stereo not drawn) | 85.2% |
| CCN(CC)CCCOc1ccc2c(c1)O/C(=C\c1cccc(OC)c1)C2=O | 93.5% |
| CCOC(=O)/C(C#N)=C(\C)CCc1ccccc1 | 90.3% |
| O=C(CCN1CCCCC1)c1ccc(Cl)cc1 | 109% |
| C[C@H]1[C@H](C)CC[C@]2(C(=O)O)CC[C@]3(C)C(=CC[C@@H]4[C@@]5(C)C/C(=C/c6ccco6)C(=O)C(C)(C)[C@@H]5CC[C@]43C)[C@H]12 | -52.5% [100 µM] (active) |
| Cc1ccc(NC(=O)N[C@@H](Cc2cc(F)cc(F)c2)C(=O)N[C@@H]2C(=O)N3CCC[C@H]3C(=O)N3CCOC[C@H]3C(=O)N[C@@H](C)C(=O)N3C[C@H](C)C[C@H]3C(=O)O[C@H]2C)cc1 | 27.3% |
| CCCCOC(=O)c1c(C)[nH]c(/C=C2\N=C(c3ccc[nH]3)C=C2OC)c1C | -9.07% (active) |
| O=C(O)c1cn(C2CC2)c2cc(N3CCN(Cc4cc(Cl)ccc4O)CC3)c(F)cc2c1=O | 30.4% |
| C[n+]1cccc(NC(=O)c2ccc3ccc4ccc(C(=O)Nc5ccc[n+](C)c5)nc4c3n2)c1 | -3.45% (active) |
| O=c1cc(-c2ccccc2)oc2cc(OCc3cn(Cc4ccc(F)cc4)nn3)cc(O)c12 | 81.2% [100 µM] |
| CCc1ccc(NC(=O)N[C@@H](Cc2cc(F)cc(F)c2)C(=O)N[C@@H]2C(=O)N3C[C@H](O)C[C@H]3C(=O)N3CCOC[C@H]3C(=O)N[C@@H](C)C(=O)N3C[C@H](C)C[C@H]3C(=O)O[C@H]2C)cc1 | 79.3% |
